Source: PubChem BioAssay AID2401 (Southern Research Specialized Biocontainment Screening …, 2010)
Screen size: about 2,200 compounds; about 530 (24%) were called active.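 The calls were made as follows: active = inhibition above a set limit at one or more concentrations of the dose series; inactive = inhibition under that limit at every dose.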 Only a sample is shown. Measured potencies and affinities stand elsewhere.

assay: nmpC-GFP reporter counter-screen in S. Typhimurium, dose response, counter-screen for PhoP regulon inhibitor project, Salmonella Typhimurium, GFP fluorescence (AID 2401); conditions: 4 h; series mostly up to 150 µM; inhibition: at the top concentration;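 also: S. typhimurium with Mg-insensitive nmpC-GFP reporter grown at 10 µM Mg2+; drop in reporter fluorescence reflects general culture growth inhibition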

Row | Structure (SMILES) | inhibition
1 | NC(=O)c1c(N)sc2c1CCCCC2 | 12.1% (inactive)
2 | CCOC(=O)C1=C(C)NC(=S)NC1c1ccc(OC(=O)c2ccco2)cc1 (stereo unspecified) | -2.57% (inactive)
3 | Cn1c(C(O)c2ccc(Br)cc2)nc(Cl)c1Cl (stereo unspecified) | -2.83% (inactive)
4 | CN(C)C=NC(=O)c1[nH]c2ccc(Cl)cc2c1-c1ccccc1 | -5.43% (inactive)
5 | Clc1ccc(OCCN2CCN(c3ncnc4sccc34)CC2)cc1 | -6.81% (inactive)
6 | N[C@H](CSCc1ccccc1)C(=O)Nc1ccc([N+](=O)[O-])cc1 | -8.41% (inactive)
7 | O=C(Cc1ccc(Cl)cc1)NNS(=O)(=O)c1ccc([N+](=O)[O-])cc1 | 0% (inactive)
8 | O=C(O)CCCCCN1C(=O)c2ccc(C(=O)O)cc2C1=O | -20.1% (inactive)
9 | CCOC(=O)c1c(C)[nH]c(C)c1C(=O)CSc1ncccn1 | -16.1% (inactive)
10 | COc1ccc(NC(=O)CSc2nccn2-c2ccccc2)cc1 | -15.4% (inactive)
11 | COc1cc(OC)c(NC(=O)Nc2ccc(OC)c(OC)c2)cc1Cl | 10.1% (inactive)
12 | O=[N+]([O-])c1nn(-c2cccc(Cl)c2)n(O)c1=NCc1cccnc1 | 5.14% (inactive)
13 | O=c1c(Cl)c(Cl)cnn1-c1ccccc1 | 18.9% (inactive)
14 | CC1(C)CC(=O)C(C=Nc2ccc(Cl)cn2)=C(O)C1 | 7.22% (inactive)
15 | Cn1cccc1CC(=O)NNC(=S)Nc1ccc(Cl)cc1 | 8.8% (inactive)
16 | Cc1cn([C@H]2C[C@H](N=[N+]=[N-])[C@@H](CO)O2)c(=O)[nH]c1=O | -4.31% (inactive)

Row | Structure (SMILES) | inhibition
17 | Cc1c(C)n(Cc2ccccc2)c2ncnc(NN)c12 | 9.09% (inactive)
18 | CCOCc1nnc(NC(=O)COC)s1 | -6.16% (inactive)
19 | O=c1c2ccccc2nnn1Cc1ccccn1 | 4.75% (inactive)
20 | c1ccc(Oc2cc(-c3ccccc3)ncn2)cc1 | -7.11% (inactive)
21 | Oc1ccccc1NCC(O)Cn1ccc2ccccc21 (stereo unspecified) | 15.1% (inactive)
22 | Cc1ccc2nc(Cc3ccc(N)cc3)[nH]c2c1 | 29.3% (inactive)
23 | CCOc1ccc(S(=O)(=O)Nc2ccc(C(=O)N/N=C/c3c(C)nn(-c4ccccc4)c3N3CCCC3)cc2)cc1 | 17.9% (inactive)
24 | COc1ccccc1NS(=O)(=O)c1cccc(C(=O)N/N=C/c2c(C)nn(-c3ccccc3)c2N2CCCC2)c1 | 6.1% (inactive)
25 | O=C(NC(=S)N1CCN(c2c(Cl)cccc2[N+](=O)[O-])CC1)c1cccs1 | -24% (inactive)
26 | Cc1ccc(C(=O)N/N=C/c2ccc([N+](=O)[O-])s2)cc1 | -4.76% (inactive)
27 | O=C(c1ccccc1)c1nc2ccccc2n(CCCn2c(=O)c(C(=O)c3ccccc3)nc3ccccc32)c1=O | -19.2% (inactive)
28 | CCc1cccc(C)c1NC(=S)NCc1cccn1C | 21.8% (inactive)
29 | COc1cccc2[nH]c3c(N4CCN(Cc5ccc6c(c5)OCO6)CC4)ncnc3c12 | -6.03% (inactive)
30 | O=C(NCc1ccco1)C1CC(=O)N(CCc2ccccc2)C1 (stereo unspecified) | 9.58% (inactive)
31 | N#C/C(=C\c1ccc(F)c(F)c1)C(=O)NC1CCCCC1 | -10.3% (inactive)
